Screening results from PubChem BioAssay.
IL1B secr inh: inflammasome signaling inhibition, IL-1 beta readout; THP-1 LPS/ATP IL-1B secretion, AlphaLISA, 16 h; active compounds read low; activity change, % at 57.5 µM; hit rate 4.7% among 360,000; in the data active = activity change below about -50%; inconclusive = mostly about -30% to -49%
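Secreted IL-1B measured by AlphaLISA bead assay after 16 h compound exposure of THP-1 cells; compounds (final up to 57.5 uM) added 1 h before LPS (250 ng/mL) and ATP (1.25 mM) stimulation; lower signal means less secretion.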
DT40 TDP1 CPT: DT40-hTDP1 cell growth loss with CPT; chicken DT40 Tdp1-/-;hTDP1 cells + 20 nM CPT, ATP luminescence, 48 h; Potency, µM (series often up to 46.2 µM), actives largely listed as inhibitors; hit rate 12% among 420,000; AID 686979; also: nearly all actives have a fitted effect of over 55% in size
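Chicken DT40 Tdp1-/- cells complemented with human TDP1, 400 cells/well, exposed to compounds plus 20 nM camptothecin for at least 48 h at 37 C; viability read as ATP content by CellTiter-Glo luminescence.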
ALOX12 inh: inhibitors of human 12S-lipoxygenase ALOX12 | hit rate 1.1% among 580,000 | P18054 | Potency, µM (top dose mostly 108 µM), actives largely listed as inhibitors | purified 12hLO, xylenol orange hydroperoxide absorbance
Target sequence (P18054 whole entry, looked up): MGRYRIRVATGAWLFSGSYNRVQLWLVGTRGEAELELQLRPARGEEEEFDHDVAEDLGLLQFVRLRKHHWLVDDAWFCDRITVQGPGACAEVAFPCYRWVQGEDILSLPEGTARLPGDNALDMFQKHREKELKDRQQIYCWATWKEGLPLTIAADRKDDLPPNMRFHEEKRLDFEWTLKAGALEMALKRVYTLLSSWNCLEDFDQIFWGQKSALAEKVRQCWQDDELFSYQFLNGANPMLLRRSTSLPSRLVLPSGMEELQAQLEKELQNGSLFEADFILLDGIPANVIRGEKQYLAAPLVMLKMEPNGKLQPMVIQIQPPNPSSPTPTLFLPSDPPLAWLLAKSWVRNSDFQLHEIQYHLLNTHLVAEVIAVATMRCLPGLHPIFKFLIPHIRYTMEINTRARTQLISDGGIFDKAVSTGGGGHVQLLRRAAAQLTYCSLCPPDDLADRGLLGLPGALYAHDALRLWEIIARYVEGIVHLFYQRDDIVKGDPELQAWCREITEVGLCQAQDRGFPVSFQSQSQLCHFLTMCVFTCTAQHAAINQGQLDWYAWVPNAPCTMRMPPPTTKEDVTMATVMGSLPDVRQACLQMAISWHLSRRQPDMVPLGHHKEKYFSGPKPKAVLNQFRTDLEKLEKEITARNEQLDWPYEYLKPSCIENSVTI
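Purified human 12hLO (150 nM final) in 25 mM Hepes, 0.01% Triton X-100, pH 7.0 was preincubated 15 min at room temperature with compound. Then 40 uM arachidonic acid was added, 30 min. Hydroperoxide was read by Fe-XO absorbance ratio 573/405 nm.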
HT1080 IDH1KD tx: toxicity to HT-1080 IDH1 knockdown cells (counter line). HT-1080 IDH1 knockdown viability, ATP luminescence, 48 h. Potency, µM (series often up to 46.1 µM), most hits filed as cytotoxic. hit rate 2% among 360,000
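After a 2 h attachment period, IDH1KD HT-1080 cells took pin-transferred compound for 48 h at 37 °C; ATP-based luminescence after 10 min room-temperature reagent incubation reported viability.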
HT1080-NT tox: kills 2HG-producing HT-1080-NT fibrosarcoma cells; HT-1080-NT fibrosarcoma viability, CellTiter-Glo ATP luminescence, 48 h; Potency, µM (doses to about 46.1 µM), most hits filed as cytotoxic; hit rate 1.6% among 360,000;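 also: NT is the 2HG producing partner of a matched IDH1 knockdown line; nearly all actives have a fitted effect of over 55% in size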
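Read-out is CellTiter-Glo luminescence after 10 minutes at room temperature, following 48 hours' compound treatment of HT-1080-NT cells (750 cells/well, RPMI, 5% FBS, 37 degrees C).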
DT40 TDP1 no CPT: qHTS for Inhibitors of human tyrosyl-DNA phosphodiesterase 1 (TDP1): qHTS in cells in absence of CPT; Potency, µM (doses to about 46.2 µM), hits mostly inhibitors; DT40 Tdp1-/- hTDP1 cells, no CPT, ATP luminescence, 48 h; hit rate 15% among 420,000; also: nearly all actives have a fitted effect of over 55% in size
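Growth of hTDP1-complemented DT40 Tdp1-knockout cells is measured by ATP luminescence after at least 48 hr compound exposure at 37 °C, with DMSO substituting for the 20 nM CPT used in the parallel screen.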
Large screens that a line does not name were inactive. Only a selection was taken, and hits are over-represented in it overall. Unless noted, calls follow the shape of the dose curve; as a rule, active = well fitted curve in the direction sought with a large enough effect; inconclusive = small, poorly fitted or top-dose-only effect, or another doubt; inactive = no such curve, though single readings can be large; an effect the other way counts as inactive or inconclusive.

Cc1ccc(NC(=O)COC(=O)c2ccc3c(c2)NC(=O)C2CCCN32)cc1 (stereo unspecified)	DT40 TDP1 CPT 16µM, ALOX12 inh inconclusive, HT1080-NT tox inconclusive, DT40 TDP1 no CPT inconclusive
O=C(CCCSc1ccccc1)NCC1CCCO1 (stereo unspecified)	none (no result: IL1B secr inh, DT40 TDP1 CPT, HT1080 IDH1KD tx, HT1080-NT tox, DT40 TDP1 no CPT)
CCC1NC(=O)c2cc3ccccc3cc2-n2c1nc1ccc(F)cc1c2=O (stereo unspecified)	DT40 TDP1 CPT inconclusive, ALOX12 inh inconclusive, DT40 TDP1 no CPT 23µM
Cc1ccsc1CN(C(=O)c1cc(=O)c2cc(Cl)ccc2o1)C1CCS(=O)(=O)C1 (stereo unspecified)	none (no result: IL1B secr inh, DT40 TDP1 CPT, HT1080 IDH1KD tx, HT1080-NT tox, DT40 TDP1 no CPT)
Cc1cc(S(=O)(=O)Nc2ccc(C(=O)NCCCN3CCCC3=O)cc2)ccc1F	none
Cn1cc(CNCc2cn(C)nc2-c2ccc(C3CCCCC3)cc2)cn1	IL1B secr inh -71, DT40 TDP1 CPT inconclusive, HT1080 IDH1KD tx inconclusive, HT1080-NT tox inconclusive, DT40 TDP1 no CPT 18µM
COc1ccc(CCNC(=O)c2nn(-c3ccc(C)cc3)c(=O)c3c2c2ccccc2n3C)cc1OC	DT40 TDP1 CPT inconclusive, DT40 TDP1 no CPT 2.1µM (no result: IL1B secr inh, HT1080 IDH1KD tx, HT1080-NT tox)
CCCS(=O)(=O)N1CC[C@H]2NC(=O)N(c3ccc(F)cc3)C(=O)[C@H]21	none (no result: IL1B secr inh, DT40 TDP1 CPT, HT1080 IDH1KD tx, HT1080-NT tox, DT40 TDP1 no CPT)
CC(C)CC(N)c1csc(NC(=O)NCCc2ccccc2)n1 (stereo unspecified)	DT40 TDP1 CPT inconclusive, HT1080 IDH1KD tx inconclusive, HT1080-NT tox inconclusive, DT40 TDP1 no CPT inconclusive (no result: IL1B secr inh)
CN(Cc1ccc(Cl)cc1)C(=O)CNC(=O)C12CC3CC(CC(C3)C1)C2	DT40 TDP1 CPT 18.4µM, DT40 TDP1 no CPT inconclusive
CN(C)c1ccc(NC(=O)Nc2ccc3c(c2)c(=O)n(C)n3-c2ccccc2)cc1	DT40 TDP1 CPT inconclusive, ALOX12 inh inconclusive, HT1080 IDH1KD tx inconclusive, HT1080-NT tox 16µM, DT40 TDP1 no CPT 21µM
CC(C)N1CCOC1c1ccccc1 (stereo unspecified)	DT40 TDP1 CPT inconclusive, DT40 TDP1 no CPT inconclusive
Nc1nc(N2CCN(C/C=C/c3ccccc3)CC2)nc2ccccc12	DT40 TDP1 CPT 21µM, ALOX12 inh inconclusive, HT1080 IDH1KD tx inconclusive, HT1080-NT tox inconclusive, DT40 TDP1 no CPT inconclusive
Cc1occc1C(=O)NNC(=S)NC(=O)COc1ccc(Cl)cc1Cl	DT40 TDP1 CPT inconclusive, ALOX12 inh inconclusive, DT40 TDP1 no CPT 18.4µM
CS(=O)(=O)N1CCN(C(C(=O)O)c2c[nH]c3ccc(Cl)cc23)CC1 (stereo unspecified)	none (no result: IL1B secr inh, DT40 TDP1 CPT, HT1080 IDH1KD tx, HT1080-NT tox, DT40 TDP1 no CPT)
CCCCNC(=O)N1CCC2(CC1)C(=O)N(CC(=O)NC(C)c1ccccc1)CN2c1ccccc1 (stereo unspecified)	none (no result: IL1B secr inh, DT40 TDP1 CPT, HT1080 IDH1KD tx, HT1080-NT tox, DT40 TDP1 no CPT)
COc1ccc(CCNC(=O)C2CCN(Cc3nc(-c4ccc(Cl)cc4)oc3C)CC2)cc1OC	DT40 TDP1 no CPT inconclusive
CCCCCNC(=O)C(c1cccc2ccccc12)n1c(=O)c(-c2ccco2)nc2ccccc21 (stereo unspecified)	DT40 TDP1 CPT inconclusive, ALOX12 inh 10µM, HT1080-NT tox inconclusive, DT40 TDP1 no CPT inconclusive
Cc1ccc(NC(=S)Nc2ccc3nc(-c4ccccn4)c(-c4ccccn4)nc3c2)cc1C	DT40 TDP1 CPT 26µM, DT40 TDP1 no CPT inconclusive (no result: ALOX12 inh)
CC(=O)c1sc(NC(=O)c2nn(Cc3ccccc3)c(=O)c3ccccc23)nc1C	none (no result: IL1B secr inh, DT40 TDP1 CPT, HT1080 IDH1KD tx, HT1080-NT tox, DT40 TDP1 no CPT)
